Twelve molecules from PubChem BioAssay can be followed below.

Active and inactive are the calls of the source. Unless noted, how the calls were made is not given here.

Test [1] is described as follows: HepG2 liver cancer cell viability effects, profiling panel, resazurin fluorescence, 24 h, PK04 Diversity Set (AID 1172). Further: test concentration not given here. The settings on record: higher = more signal.
A short description of test [2]: basal S. cerevisiae growth modulation, no modifier, primary screen, OD600, strain BY4716, 24 h, basal condition (AID 1173). The settings on record: OD600, 24 h, higher = more signal, called active from +8 up or from −8 down.
Test [3] in a line: MM1S myeloma cell viability, profiling panel, resazurin fluorescence, basal, 24 h, PK04 Diversity Set (AID 1174). Further: test concentration not given here. The settings on record: higher = more signal, called active from +8 up or from −8 down. Background: Alamar Blue is a resazurin reagent that responds to reducing activity.
In test [4] the target is Dihydroorotate dehydrogenase (quinone), mitochondrial (Plasmodium falciparum (isolate 3D7)) (UniProt Q08210). Nature of the test: PfDHODH enzyme inhibitors, primary screen, biochemical, C-terminal His tag, absorbance 600 nm (AID 1175).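 Further: recombinant parasite enzyme with a five histidine tag at its C terminus; test concentration not given here.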 The settings on record: DCIP absorbance 600 nm, higher = more signal, called active from +8 up or from −8 down.
Test [5] can be described thus: P. aeruginosa biofilm formation inhibitors, primary screen, strain PAO1, LB-PBS medium, absorbance 600 nm (AID 1176). Further: test concentration not given here. The settings on record: P. aeruginosa PAO1 growth/biofilm, A600, 12 h; higher = more signal.
Test [6] can be described thus: S. cerevisiae RM11-1a growth modifiers, primary screen, strain RM11-1a, OD600, basal, 24 h (AID 1177).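 Further: cultures grown under basal conditions with no added stressor; test concentration not given here.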 As to conditions: OD600, 24 h, higher = more signal, called active from +8 up or from −8 down.
Test [7] in a line: E. coli acrAB mutant growth effects, primary screen, E. coli filamentation inducers, strain DRC39, OD650, 24 h (AID 1178).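 Further: growth measured as culture turbidity by optical density at 650 nm; test concentration not given here.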 As to conditions: higher = more signal, called active from +8 up or from −8 down.
Test [8] can be described thus: E. coli acrAB mutant growth effects, primary screen, E. coli filamentation inducers, strain DRC39, OD650, 48 h (AID 1179).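 Further: screen aims at cell division blockers that make cells filament.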 The settings on record: E. coli DRC39 delta-acrAB growth, higher = more signal, called active from +8 up or from −8 down.
The nature of test [9]: RPMI8226 myeloma cell viability, profiling panel, resazurin fluorescence, basal, 24 h, PK04 Diversity Set (AID 1180).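 Further: RPMI8826 multiple myeloma cell line at 5000 cells per well; test concentration not given here.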 As to conditions: higher = more signal.
For test [10], the target named is E3 ubiquitin-protein ligase XIAP (Homo sapiens) (UniProt P98170). The test can be described thus: XIAP binders, primary screen, biophysical, small-molecule microarray, fluorescence 635 nm (AID 1181).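 Further: score merges 667 nm emission and signal to noise over triplicate slides.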 The settings on record: small-molecule microarray binding, higher = more signal.
E3 ubiquitin-protein ligase XIAP (Homo sapiens), sequence (P98170 whole entry, looked up): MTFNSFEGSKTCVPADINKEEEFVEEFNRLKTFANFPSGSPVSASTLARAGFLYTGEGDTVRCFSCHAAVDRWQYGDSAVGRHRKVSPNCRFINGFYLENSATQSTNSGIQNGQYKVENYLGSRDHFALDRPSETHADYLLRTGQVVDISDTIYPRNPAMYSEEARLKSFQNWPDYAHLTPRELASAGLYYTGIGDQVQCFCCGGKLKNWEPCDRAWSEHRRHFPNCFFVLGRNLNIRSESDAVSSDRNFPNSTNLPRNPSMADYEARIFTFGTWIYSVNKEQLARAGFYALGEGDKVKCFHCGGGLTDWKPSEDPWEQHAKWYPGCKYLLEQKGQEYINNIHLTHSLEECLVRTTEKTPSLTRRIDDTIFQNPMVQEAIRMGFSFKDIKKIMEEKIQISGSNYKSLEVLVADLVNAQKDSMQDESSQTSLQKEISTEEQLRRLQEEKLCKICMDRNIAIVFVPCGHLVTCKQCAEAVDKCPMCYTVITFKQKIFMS

Dihydroorotate dehydrogenase (quinone), mitochondrial (Plasmodium falciparum (isolate 3D7)), sequence (Q08210 whole entry, looked up): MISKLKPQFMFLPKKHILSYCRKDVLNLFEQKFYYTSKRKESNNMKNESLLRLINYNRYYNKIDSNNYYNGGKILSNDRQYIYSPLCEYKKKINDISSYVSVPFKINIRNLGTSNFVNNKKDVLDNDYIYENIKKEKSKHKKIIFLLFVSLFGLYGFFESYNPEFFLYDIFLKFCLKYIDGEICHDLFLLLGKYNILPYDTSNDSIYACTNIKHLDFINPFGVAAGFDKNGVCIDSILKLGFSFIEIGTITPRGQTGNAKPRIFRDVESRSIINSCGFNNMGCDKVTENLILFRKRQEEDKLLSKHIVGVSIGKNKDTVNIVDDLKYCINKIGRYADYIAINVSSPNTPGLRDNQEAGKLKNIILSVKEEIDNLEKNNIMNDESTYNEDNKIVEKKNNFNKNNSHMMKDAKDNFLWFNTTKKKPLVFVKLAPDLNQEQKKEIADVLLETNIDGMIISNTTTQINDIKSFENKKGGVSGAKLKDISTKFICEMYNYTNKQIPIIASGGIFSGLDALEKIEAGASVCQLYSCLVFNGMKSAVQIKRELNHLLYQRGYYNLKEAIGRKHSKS

Regarding `COc1ccc(C#Cc2ccc3c(c2)[C@]2(C(=O)N3)[C@H](C(N)=O)[C@H]3C(=O)O[C@H](c4ccccc4)[C@H](c4ccccc4)N3[C@@H]2c2ccc(O)cc2)cc1`, the z-score was -0.295 in test [1]; -0.299 (inactive) in [2]; -4.88 (inactive) in [3]; 1.41 (inactive) in test [5]; 1.68 (inactive) in [6]; 0.666 (inactive) in test [7]. Further, the z-score in test [8] is 0.714 (inactive); in [9], -6.43. In addition, the figures for the composite z-score in [4] and in test [10] were 0.817 (inactive) and 0.0031, respectively.
`CN1C(=O)C2C=CC(C(O)C3CCCCC3)N(N(c3ccccc3)c3ccccc3)C2C1=O` (stereo not given): the z-score in test [1] was -0.11; in test [2] it was 0.495 (inactive); in test [3], -1.54 (inactive); in test [5] it was 0.571 (inactive); in test [6], 0.0139 (inactive); in test [7], -0.881 (inactive). Further, the z-score in test [8] was -0.121 (inactive); in [9], -1.54. Also, the composite z-score was -0.15 (inactive) in test [4] and 0.264 in test [10].
With `CN(C)CCCN1C(=O)[C@@]2(Cc3ccccc31)c1ccccc1C(=O)N(Cc1ccccc1)[C@H]2c1ccc(CO)cc1`, the z-score is 1.18 in [1]; 0.225 (inactive) in test [2]; 1.04 (inactive) in test [3]; 0.587 (inactive) in [5]; -0.549 (inactive) in [6]; 0.672 (inactive) in test [7]. Moreover, the z-score in test [8] was -0.245 (inactive); in [9] it was 0.246. Also, the composite z-score is -6.03 (inactive) in [4] and -0.176 in [10].
For `Cc1ccc(S[C@]2(C(=O)NCc3ccccc3)CC(=O)N(C3Cc4ccccc4C3)[C@@H]2c2ccc(CO)cc2I)cc1`, the z-score in test [1] was -0.0974; in [2], -2.95 (inactive); in [3], -2.61 (inactive); in [5], 0.761 (inactive); in test [6], -2.63 (inactive); in test [7], 0.964 (inactive). Besides, the z-score was 1.52 (inactive) in test [8] and -1.89 in [9]. In addition, the composite z-score was -1.29 (inactive) in [4] and -0.315 in test [10].
For `COCCCNC(=O)[C@@H]1c2ccccc2C(=O)N(c2ccc(C)cn2)[C@H]1c1ccc(CO)cc1`, the z-score was -1.23 in [1]; 0.357 (inactive) in [2]; 0.507 (inactive) in test [3]; 0.242 (inactive) in test [5]; 0.169 (inactive) in test [6]; -0.541 (inactive) in test [7]. In addition, the z-score in test [8] is -0.856 (inactive); in test [9], 0.162. The composite z-score was 0.293 (inactive) in test [4] and -0.195 in [10].
For `O=C1N(Cc2ccccc2)c2ccccc2[C@H]2OC(c3ccc(OCCCO)cc3)=N[C@@]12CCS(=O)(=O)c1ccccc1`, the z-score in test [1] is -0.362; in test [2], 1.21 (inactive); in test [3], -0.56 (inactive); in test [5] it was 1.47 (inactive); in test [6] it was 2.68 (inactive); in test [7], 0.244 (inactive). Besides, the z-score is -0.939 (inactive) in [8] and -0.509 in test [9]. In addition, the results for the composite z-score in test [4] and in test [10] were 0.876 (inactive) and 0.12, respectively.
With `COC(=O)[C@]1(Cc2ccccc2CN=[N+]=[N-])N=C(c2ccc(OCCCO)cc2)O[C@@H]1c1ccccc1CN=[N+]=[N-]`, the z-score in [1] is -1.27; in test [2] it was 0.803 (inactive); in test [3] it was -3.36 (inactive); in test [5], 3.93 (inactive); in [6], 2.92 (inactive); in test [7] it was 2.1 (inactive). Moreover, the z-score in [8] is 1.6 (inactive); in test [9], -4.23. Moreover, the composite z-score is 1.36 (inactive) in test [4] and -0.0025 in test [10].
`C[N+](C)(C)CCCC[C@@H]1NC(=O)[C@@H]2C[C@H](C(=O)O)[C@H](c3cccc(OCCO)c3)N2C1=O`: the z-score in [1] is 0.72; in test [2], -0.219 (inactive); in [3], 0.838 (inactive); in [5], -0.351 (inactive); in test [6], -0.126 (inactive); in [7] it was 1.13 (inactive). The z-score in test [8] is 1.36 (inactive); in test [9], 0.826. Further, the composite z-score in [4] was 0.284 (inactive); in test [10], -0.131.
Regarding `COCCCNC(=O)[C@@H]1c2ccccc2C(=O)N(Cc2cc(F)cc(C(F)(F)F)c2)[C@H]1c1ccc(CO)cc1`, the z-score in test [1] was -0.434; in test [2], -0.336 (inactive); in test [3] it was -0.522 (inactive); in [5] it was 0.36 (inactive); in test [6], -0.955 (inactive); in test [7], -0.109 (inactive). Further, the z-score is -0.0475 (inactive) in test [8] and -0.197 in test [9]. Moreover, the composite z-score was -1.13 (inactive) in test [4] and -0.309 in test [10].
Turning to `COC(=O)C(CC#Cc1ccc2c(c1)[C@]1(C(=O)N2)[C@H](c2ccccc2OCCO)N2[C@H](c3ccccc3)[C@H](c3ccccc3)OC(=O)[C@H]2[C@@H]1C(=O)Nc1nc2ccccc2s1)C(=O)OC`, the z-score in test [1] is -0.449; in test [2], 1.4 (inactive); in test [3], 0.699 (inactive); in test [5], 3.7 (inactive); in test [6], 2.33 (inactive); in test [7], -0.0715 (inactive). Moreover, the z-score in test [8] was 0.172 (inactive); in test [9], 1.05. The composite z-score was -8 (inactive) in test [4] and 0.0264 in test [10].
Regarding `COC(=O)C(CC#Cc1ccc2c(c1)[C@]1(C(=O)N2)[C@H](c2ccc(O)cc2)N2[C@H](c3ccccc3)[C@H](c3ccccc3)OC(=O)[C@H]2[C@@H]1C(N)=O)C(=O)OC`, the z-score in [1] is 1.09; in test [2], -0.773 (inactive); in test [3], 0.455 (inactive); in test [5], 1.28 (inactive); in [6], -0.864 (inactive); in test [7] it was 1.68 (inactive). The values for the z-score in [8] and in test [9] were 2.08 (inactive) and 1.1, respectively. Moreover, the composite z-score in [4] was 0.133 (inactive); in test [10] it was 0.153.
Consider `O=C1O[C@H](c2ccccc2)[C@H](c2ccccc2)N2[C@H]1[C@@H](C(=O)N1CCCCCCC1)[C@]1(C(=O)Nc3ccc(C#CCCO)cc31)[C@H]2c1ccc(OCCO)cc1`, for which the z-score in test [1] is 1.08; in test [2], 0.905 (inactive); in [3] it was 0.332 (inactive); in test [5], 0.0568 (inactive); in test [6], -0.0365 (inactive); in [7], 0.136 (inactive). In addition, the z-score is -0.656 (inactive) in test [8] and 0.543 in test [9]. Also, the composite z-score was 0.521 (inactive) in test [4] and 2.52 in [10].
